# According to PMC7862700, “An all-to-all approach to the identification of sequence-specific readers for epigenetic DNA modifications on cytosine”:
# What was measured:
# Experiment in all cases: DAPPL (digital affinity profiling via proximity ligation, sequencing); 10 mM Tris-HCl pH 7.5, 50 mM NaCl, 1 mM DTT, 4% glycerol, room temperature, 30 min; GST-TFs on glutathione beads, 16-mer random dsDNA library, 0.1% formaldehyde crosslink after washing; high values mean tight binding
# FLI1 = target: T1, FLI1 (Homo sapiens, UniProt Q01543 1-452); details: protein: recombinant; tags: N-terminal GST; dsDNA, one strand shown
# T1 sequence: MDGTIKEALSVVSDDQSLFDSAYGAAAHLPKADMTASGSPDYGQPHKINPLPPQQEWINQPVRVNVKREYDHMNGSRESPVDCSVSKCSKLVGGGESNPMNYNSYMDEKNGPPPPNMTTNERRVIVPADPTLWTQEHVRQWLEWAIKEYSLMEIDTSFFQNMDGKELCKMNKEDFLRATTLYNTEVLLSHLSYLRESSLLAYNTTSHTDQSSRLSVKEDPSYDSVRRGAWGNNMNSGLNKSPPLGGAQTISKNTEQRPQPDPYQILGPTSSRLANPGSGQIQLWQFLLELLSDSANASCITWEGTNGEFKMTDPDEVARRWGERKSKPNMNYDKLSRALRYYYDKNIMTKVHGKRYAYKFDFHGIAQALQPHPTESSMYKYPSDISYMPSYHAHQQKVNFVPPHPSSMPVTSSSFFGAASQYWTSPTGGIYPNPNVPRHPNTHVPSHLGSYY
# Summary of the method: (§1)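 Sequencing on an Illumina NextSeq500 followed washing, crosslinking with 0.1% formaldehyde, proximity ligation (BsaI/T4 ligase, 1 h, 37 °C) and PCR amplification of pools that had been incubated for 30 min at room temperature with 200 nmole of a random double-stranded 16-mer DNA library in Tris/NaCl/DTT/glycerol buffer. Each pool held DNA-barcoded human transcription factors, expressed in yeast as GST fusions and captured on glutathione beads, plus a tag-only sample. Binding signal is a hexamer's read frequency for a factor divided by its frequency in the tag-only sample.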
# ELK1 = target: T2, ELK1 (Homo sapiens, UniProt P19419 1-428); details: protein: recombinant; tags: N-terminal GST; dsDNA, one strand shown
# T2 sequence: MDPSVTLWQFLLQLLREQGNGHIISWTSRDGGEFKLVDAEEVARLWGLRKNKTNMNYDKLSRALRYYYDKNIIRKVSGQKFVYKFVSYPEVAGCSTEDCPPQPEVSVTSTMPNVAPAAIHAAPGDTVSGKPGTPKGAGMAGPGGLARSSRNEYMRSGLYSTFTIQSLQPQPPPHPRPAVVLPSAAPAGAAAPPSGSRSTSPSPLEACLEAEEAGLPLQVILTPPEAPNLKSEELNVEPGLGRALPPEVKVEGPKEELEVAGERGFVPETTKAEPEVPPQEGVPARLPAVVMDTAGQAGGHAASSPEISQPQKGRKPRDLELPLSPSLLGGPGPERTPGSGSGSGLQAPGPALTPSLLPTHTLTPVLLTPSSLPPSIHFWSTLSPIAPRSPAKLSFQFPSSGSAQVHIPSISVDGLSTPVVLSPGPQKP
# Summary of the method: as §1
# GABPA = target: T3, GABPA (Homo sapiens, UniProt Q06546 1-454); details: protein: recombinant; tags: N-terminal GST; dsDNA, one strand shown
# T3 sequence: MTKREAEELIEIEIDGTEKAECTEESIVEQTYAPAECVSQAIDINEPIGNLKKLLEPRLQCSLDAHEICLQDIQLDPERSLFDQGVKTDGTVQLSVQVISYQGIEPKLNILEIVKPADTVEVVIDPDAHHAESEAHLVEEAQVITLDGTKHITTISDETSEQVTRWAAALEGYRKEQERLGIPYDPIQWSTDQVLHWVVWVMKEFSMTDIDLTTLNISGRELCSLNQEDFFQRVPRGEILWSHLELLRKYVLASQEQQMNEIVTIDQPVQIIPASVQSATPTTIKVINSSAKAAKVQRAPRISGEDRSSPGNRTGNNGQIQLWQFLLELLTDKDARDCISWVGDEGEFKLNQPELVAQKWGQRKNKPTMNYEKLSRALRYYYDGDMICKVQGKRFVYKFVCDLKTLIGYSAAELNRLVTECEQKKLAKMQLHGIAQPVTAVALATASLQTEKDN
# Summary of the method: as §1
# ERG = target: T4, ERG (Homo sapiens, UniProt P11308 1-479); details: protein: recombinant; tags: N-terminal GST; dsDNA, one strand shown
# T4 sequence: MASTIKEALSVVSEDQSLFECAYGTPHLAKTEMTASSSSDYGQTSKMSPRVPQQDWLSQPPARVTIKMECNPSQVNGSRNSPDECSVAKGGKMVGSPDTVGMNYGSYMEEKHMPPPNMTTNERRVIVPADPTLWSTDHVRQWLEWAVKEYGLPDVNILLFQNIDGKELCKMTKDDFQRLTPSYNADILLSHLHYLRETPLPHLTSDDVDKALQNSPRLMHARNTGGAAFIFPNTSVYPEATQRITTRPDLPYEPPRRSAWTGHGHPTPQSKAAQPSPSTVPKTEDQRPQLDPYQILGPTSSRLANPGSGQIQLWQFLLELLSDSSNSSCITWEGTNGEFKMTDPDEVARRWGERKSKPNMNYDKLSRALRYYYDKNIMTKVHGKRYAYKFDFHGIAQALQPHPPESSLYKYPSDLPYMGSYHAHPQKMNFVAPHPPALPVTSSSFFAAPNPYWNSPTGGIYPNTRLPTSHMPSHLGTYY
# Summary of the method: as §1
# ELF1 = ELF1 (Homo sapiens, UniProt P32519 1-619); details: protein: recombinant; tags: N-terminal GST; dsDNA, one strand shown
# Sequence of ELF1 (P32519 whole entry): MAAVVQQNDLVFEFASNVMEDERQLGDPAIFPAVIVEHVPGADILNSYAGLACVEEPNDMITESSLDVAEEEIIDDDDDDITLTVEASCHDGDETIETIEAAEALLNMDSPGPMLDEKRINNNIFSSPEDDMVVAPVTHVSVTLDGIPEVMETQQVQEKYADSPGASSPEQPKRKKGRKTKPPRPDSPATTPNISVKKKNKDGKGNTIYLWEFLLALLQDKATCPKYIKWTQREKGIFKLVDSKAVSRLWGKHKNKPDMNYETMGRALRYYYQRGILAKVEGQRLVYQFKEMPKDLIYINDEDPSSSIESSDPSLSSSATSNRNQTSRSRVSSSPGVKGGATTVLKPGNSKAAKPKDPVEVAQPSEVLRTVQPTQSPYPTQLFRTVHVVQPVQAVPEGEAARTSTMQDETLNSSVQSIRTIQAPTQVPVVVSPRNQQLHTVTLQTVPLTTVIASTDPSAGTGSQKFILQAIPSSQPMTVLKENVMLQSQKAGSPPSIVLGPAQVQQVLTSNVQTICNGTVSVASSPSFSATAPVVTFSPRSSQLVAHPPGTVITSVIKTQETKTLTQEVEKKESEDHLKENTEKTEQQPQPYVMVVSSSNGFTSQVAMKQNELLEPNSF
# Summary of the method: as §1
# EHF = target: T5, EHF (Homo sapiens, UniProt Q9NZC4 1-300); details: protein: recombinant; tags: N-terminal GST; dsDNA, one strand shown
# T5 sequence: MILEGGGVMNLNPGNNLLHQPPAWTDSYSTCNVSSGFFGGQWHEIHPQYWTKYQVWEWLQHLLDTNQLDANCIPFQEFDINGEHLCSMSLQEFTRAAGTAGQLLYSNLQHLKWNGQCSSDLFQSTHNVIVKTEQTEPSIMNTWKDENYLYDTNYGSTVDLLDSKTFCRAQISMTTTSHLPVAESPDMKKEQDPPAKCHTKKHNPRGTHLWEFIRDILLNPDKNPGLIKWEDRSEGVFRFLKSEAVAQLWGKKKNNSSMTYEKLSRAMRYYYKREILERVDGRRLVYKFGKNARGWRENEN
# Summary of the method: as §1
# SPI1 = SPI1 (Homo sapiens, UniProt P17947 1-270); details: protein: recombinant; tags: N-terminal GST; dsDNA, one strand shown
# Summary of the method: as §1
# SPIB = SPIB (Homo sapiens, UniProt Q01892 1-262); details: protein: recombinant; tags: N-terminal GST; dsDNA, one strand shown
# Sequence of SPIB (Q01892 whole entry): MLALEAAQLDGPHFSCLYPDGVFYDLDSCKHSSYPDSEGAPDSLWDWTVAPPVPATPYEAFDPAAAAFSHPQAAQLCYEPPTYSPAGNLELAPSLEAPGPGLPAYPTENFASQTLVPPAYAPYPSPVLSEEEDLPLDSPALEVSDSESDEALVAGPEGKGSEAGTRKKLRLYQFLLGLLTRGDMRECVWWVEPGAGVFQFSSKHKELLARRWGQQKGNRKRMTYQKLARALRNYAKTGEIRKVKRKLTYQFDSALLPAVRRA
# Summary of the method: as §1
# ELK3 = target: T6, ELK3 (Homo sapiens, UniProt P41970 1-407); details: protein: recombinant; tags: N-terminal GST; dsDNA, one strand shown
# T6 sequence: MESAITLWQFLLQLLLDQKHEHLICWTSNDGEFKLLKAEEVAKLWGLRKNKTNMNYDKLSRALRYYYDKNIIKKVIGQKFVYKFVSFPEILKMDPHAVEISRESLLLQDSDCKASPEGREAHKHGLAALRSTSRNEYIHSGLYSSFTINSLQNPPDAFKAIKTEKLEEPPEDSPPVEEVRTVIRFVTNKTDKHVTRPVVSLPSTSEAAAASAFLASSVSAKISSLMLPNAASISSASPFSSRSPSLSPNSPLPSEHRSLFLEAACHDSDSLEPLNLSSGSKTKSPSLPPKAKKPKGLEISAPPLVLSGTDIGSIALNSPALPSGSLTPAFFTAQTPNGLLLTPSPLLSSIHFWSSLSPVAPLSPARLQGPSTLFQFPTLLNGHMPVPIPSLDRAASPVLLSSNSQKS
# Summary of the method: as §1
# FEV = target: T7, FEV (Homo sapiens, UniProt Q99581 1-238); details: protein: recombinant; tags: N-terminal GST; dsDNA, one strand shown
# T7 sequence: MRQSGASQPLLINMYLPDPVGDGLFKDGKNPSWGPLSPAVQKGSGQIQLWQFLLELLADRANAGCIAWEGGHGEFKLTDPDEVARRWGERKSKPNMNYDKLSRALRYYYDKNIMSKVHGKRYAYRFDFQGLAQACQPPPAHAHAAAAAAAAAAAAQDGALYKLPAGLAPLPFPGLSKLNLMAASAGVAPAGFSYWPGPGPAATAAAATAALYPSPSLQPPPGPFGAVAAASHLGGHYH
# Summary of the method: as §1
# ETV5 = ETV5 (Homo sapiens, UniProt P41161 1-510); details: protein: recombinant; tags: N-terminal GST; dsDNA, one strand shown
# Sequence of ETV5 (P41161 whole entry): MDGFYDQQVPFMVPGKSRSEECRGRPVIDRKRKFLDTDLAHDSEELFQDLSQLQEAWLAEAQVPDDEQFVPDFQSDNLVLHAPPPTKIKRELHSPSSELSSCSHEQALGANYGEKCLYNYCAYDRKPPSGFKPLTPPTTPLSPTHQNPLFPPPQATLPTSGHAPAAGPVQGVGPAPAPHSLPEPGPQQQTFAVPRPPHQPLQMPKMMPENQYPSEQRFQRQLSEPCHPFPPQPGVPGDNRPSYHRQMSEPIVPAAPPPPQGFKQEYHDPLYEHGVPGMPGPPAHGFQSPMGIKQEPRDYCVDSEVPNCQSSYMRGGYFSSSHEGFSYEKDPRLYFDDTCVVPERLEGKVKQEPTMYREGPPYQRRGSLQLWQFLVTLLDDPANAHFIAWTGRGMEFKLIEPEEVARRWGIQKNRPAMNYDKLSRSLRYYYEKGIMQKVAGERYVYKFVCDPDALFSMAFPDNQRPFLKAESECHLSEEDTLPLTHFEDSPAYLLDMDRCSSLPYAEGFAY
# Summary of the method: as §1
# HSF1 = HSF1 (Homo sapiens, UniProt Q00613 1-529); details: protein: recombinant; tags: N-terminal GST; chain copies: 3; dsDNA, one strand shown
# Sequence of HSF1 (Q00613 whole entry): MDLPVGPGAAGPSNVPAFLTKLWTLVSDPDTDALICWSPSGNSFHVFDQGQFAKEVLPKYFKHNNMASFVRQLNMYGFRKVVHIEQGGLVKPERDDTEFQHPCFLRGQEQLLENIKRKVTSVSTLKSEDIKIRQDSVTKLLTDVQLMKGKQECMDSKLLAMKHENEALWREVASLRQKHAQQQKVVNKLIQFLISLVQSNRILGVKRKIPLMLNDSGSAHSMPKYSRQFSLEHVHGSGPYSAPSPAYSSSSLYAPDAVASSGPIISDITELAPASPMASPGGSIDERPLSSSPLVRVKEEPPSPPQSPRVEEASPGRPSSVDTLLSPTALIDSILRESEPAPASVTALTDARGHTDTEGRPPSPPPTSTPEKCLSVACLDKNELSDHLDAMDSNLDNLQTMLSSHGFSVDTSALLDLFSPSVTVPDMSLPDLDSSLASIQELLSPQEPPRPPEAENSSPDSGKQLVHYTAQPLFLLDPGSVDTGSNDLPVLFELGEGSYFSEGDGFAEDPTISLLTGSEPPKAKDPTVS
# Summary of the method: as §1
# SPIC = target: T8, SPIC (Homo sapiens, UniProt Q8N5J4 1-248); details: protein: recombinant; tags: N-terminal GST; dsDNA, one strand shown
# T8 sequence: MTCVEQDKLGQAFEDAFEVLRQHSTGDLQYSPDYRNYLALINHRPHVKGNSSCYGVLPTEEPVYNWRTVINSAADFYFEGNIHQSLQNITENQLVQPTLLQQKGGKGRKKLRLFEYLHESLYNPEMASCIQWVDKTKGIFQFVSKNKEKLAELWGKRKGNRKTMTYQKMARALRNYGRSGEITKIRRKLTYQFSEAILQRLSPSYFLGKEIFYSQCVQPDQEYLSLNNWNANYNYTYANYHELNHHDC
# Summary of the method: as §1
# ELF4 = ELF4 (Homo sapiens, UniProt Q99607 1-663); details: protein: recombinant; tags: N-terminal GST; dsDNA, one strand shown
# Sequence of ELF4 (Q99607 whole entry): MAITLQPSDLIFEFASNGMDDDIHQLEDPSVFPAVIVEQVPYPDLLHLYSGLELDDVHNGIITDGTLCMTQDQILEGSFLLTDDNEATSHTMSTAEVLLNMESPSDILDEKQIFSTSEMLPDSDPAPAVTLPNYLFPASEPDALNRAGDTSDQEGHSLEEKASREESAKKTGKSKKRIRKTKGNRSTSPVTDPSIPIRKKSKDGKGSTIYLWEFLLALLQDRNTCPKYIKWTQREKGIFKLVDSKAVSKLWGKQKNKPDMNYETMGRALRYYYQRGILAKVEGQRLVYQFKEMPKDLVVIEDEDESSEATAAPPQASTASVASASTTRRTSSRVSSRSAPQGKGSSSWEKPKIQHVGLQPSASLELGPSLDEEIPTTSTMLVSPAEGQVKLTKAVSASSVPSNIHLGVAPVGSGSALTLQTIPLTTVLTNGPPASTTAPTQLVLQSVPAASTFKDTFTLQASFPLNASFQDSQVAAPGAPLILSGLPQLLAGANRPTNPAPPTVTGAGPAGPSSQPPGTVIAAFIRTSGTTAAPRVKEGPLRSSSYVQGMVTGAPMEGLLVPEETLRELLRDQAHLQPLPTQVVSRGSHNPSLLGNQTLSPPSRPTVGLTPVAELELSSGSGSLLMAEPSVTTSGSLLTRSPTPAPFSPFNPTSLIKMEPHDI
# Summary of the method: as §1
# ELK4 = target: T9, ELK4 (Homo sapiens, UniProt P28324-2 1-405); details: protein: recombinant; tags: N-terminal GST; dsDNA, one strand shown
# T9 sequence: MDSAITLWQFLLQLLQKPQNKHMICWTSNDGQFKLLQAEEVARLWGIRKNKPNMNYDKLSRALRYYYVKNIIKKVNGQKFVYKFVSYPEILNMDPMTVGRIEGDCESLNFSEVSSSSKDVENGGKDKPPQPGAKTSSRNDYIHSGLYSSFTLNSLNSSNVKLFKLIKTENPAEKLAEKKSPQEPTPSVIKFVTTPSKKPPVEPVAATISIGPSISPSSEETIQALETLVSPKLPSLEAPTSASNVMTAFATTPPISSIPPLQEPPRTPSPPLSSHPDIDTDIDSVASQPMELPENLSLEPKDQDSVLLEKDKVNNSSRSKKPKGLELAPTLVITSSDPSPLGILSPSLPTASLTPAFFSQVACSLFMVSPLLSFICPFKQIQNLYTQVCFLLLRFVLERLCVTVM
# Summary of the method: as §1
# ETV2 = target: T10, ETV2 (Homo sapiens, UniProt O00321 1-342); details: protein: recombinant; tags: N-terminal GST; dsDNA, one strand shown
# T10 sequence: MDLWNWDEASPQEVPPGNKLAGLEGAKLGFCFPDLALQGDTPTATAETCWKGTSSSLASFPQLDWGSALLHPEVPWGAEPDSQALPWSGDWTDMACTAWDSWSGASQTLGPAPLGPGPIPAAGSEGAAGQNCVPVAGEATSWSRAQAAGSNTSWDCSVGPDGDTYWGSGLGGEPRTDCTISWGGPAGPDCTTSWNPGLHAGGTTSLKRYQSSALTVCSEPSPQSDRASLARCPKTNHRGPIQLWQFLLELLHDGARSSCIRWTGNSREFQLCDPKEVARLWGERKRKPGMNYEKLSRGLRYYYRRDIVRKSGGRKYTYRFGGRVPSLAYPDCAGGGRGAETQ
# Summary of the method: as §1
# ELF3 = target: T11, ELF3 (Homo sapiens, UniProt P78545 1-371); details: protein: recombinant; tags: N-terminal GST; dsDNA, one strand shown
# T11 sequence: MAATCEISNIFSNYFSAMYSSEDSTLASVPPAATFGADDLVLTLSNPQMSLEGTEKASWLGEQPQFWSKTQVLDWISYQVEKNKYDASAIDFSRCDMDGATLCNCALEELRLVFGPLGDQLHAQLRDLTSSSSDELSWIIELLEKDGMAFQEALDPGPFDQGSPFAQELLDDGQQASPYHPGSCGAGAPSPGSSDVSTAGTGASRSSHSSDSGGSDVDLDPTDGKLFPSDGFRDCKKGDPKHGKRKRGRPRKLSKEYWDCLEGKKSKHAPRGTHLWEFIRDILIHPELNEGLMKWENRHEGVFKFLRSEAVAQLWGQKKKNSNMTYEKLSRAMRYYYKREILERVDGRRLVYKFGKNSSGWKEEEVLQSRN
# Summary of the method: as §1
# CRX = CRX (Homo sapiens, UniProt O43186 1-299); details: protein: recombinant; tags: N-terminal GST; dsDNA, one strand shown
# Sequence of CRX (O43186 whole entry): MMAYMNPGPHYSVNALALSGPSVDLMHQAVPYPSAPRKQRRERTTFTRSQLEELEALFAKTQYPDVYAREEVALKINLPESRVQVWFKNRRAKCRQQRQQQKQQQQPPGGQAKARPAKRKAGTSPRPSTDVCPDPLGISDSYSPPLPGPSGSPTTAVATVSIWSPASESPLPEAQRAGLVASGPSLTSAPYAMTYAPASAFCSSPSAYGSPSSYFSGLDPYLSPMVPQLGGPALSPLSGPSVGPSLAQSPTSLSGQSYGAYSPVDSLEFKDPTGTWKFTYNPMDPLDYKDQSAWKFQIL
# Summary of the method: as §1
# ETV1 = ETV1 (Homo sapiens, UniProt P50549 1-477); details: protein: recombinant; tags: N-terminal GST; dsDNA, one strand shown
# Sequence of ETV1 (P50549 whole entry): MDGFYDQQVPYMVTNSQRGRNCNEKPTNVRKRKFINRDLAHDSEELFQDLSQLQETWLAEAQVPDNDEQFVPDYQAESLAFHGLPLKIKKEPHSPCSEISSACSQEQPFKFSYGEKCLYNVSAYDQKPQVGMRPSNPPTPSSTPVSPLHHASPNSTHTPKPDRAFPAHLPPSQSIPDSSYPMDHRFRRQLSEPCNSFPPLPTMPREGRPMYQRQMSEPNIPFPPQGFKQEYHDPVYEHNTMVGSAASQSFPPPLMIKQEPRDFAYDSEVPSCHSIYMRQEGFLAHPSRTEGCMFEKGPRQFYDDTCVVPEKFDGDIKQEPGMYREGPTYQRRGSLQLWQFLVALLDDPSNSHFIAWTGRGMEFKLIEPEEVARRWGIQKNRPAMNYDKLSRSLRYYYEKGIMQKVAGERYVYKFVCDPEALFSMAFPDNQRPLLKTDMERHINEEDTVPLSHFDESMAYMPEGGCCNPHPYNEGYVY
# Summary of the method: as §1
sequence,measurement,setting,value
TCTACC,binding signal,FLI1,"1.54 fold enrichment (6-mer frequency, TF over GST control)"
same,binding signal,ELK1,"1.67 fold enrichment (6-mer frequency, TF over GST control)"
same,binding signal,GABPA,"1.58 fold enrichment (6-mer frequency, TF over GST control)"
same,binding signal,ERG,"1.61 fold enrichment (6-mer frequency, TF over GST control)"
same,binding signal,ELF1,"1.59 fold enrichment (6-mer frequency, TF over GST control)"
same,binding signal,EHF,"1.61 fold enrichment (6-mer frequency, TF over GST control)"
same,binding signal,SPI1,"1.54 fold enrichment (6-mer frequency, TF over GST control)"
same,binding signal,SPIB,"1.68 fold enrichment (6-mer frequency, TF over GST control)"
same,binding signal,ELK3,"1.43 fold enrichment (6-mer frequency, TF over GST control)"
same,binding signal,FEV,"1.52 fold enrichment (6-mer frequency, TF over GST control)"
same,binding signal,ETV5,"1.52 fold enrichment (6-mer frequency, TF over GST control)"
same,binding signal,HSF1,"1.67 fold enrichment (6-mer frequency, TF over GST control)"
same,binding signal,SPIC,"1.53 fold enrichment (6-mer frequency, TF over GST control)"
same,binding signal,ELF4,"1.56 fold enrichment (6-mer frequency, TF over GST control)"
same,binding signal,ELK4,"1.48 fold enrichment (6-mer frequency, TF over GST control)"
same,binding signal,ETV2,"1.39 fold enrichment (6-mer frequency, TF over GST control)"
same,binding signal,ELF3,"1.53 fold enrichment (6-mer frequency, TF over GST control)"
same,binding signal,CRX,"1.44 fold enrichment (6-mer frequency, TF over GST control)"
same,binding signal,ETV1,"1.57 fold enrichment (6-mer frequency, TF over GST control)"
